Hit rate of the full screen: of about 5,500 compounds, about 2,000 (36%) were called active. Inconclusive results (about 18%) are left out. No stated cut-off is given here; in the data, active means normalized growth mostly below about 0.91 (no sharp cut-off); inconclusive means no clear call, values can overlap the other calls; inactive means mostly above about 0.92. Some of the results follow.
Test: chemical genetic growth profiling, strain panel (AID 1159580);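 further: tested at 20 µM; growth read once vehicle control cultures reached saturation at 30 °C; 1 = growth at the plate median or of vehicle wells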
Conditions: S. cerevisiae deletion strains, growth OD
[1] = locus YCL061C, strain MRC1, stronger effect = lower value
[2] = locus YHR030C, strain SLT2, stronger effect = lower value

Measured: normalized growth

O=C(CSc1nnnn1-c1ccccc1)NC1Cc2ccccc2C1
inactive: locus YAL013W, strain DEP1, stronger effect = lower value 1.02 | locus YBR229C, strain ROT2, stronger effect = lower value 0.998 | [1] 1.02 | locus YDL101C, strain DUN1, stronger effect = lower value 1 | locus YDL134C, strain PPH21, stronger effect = lower value 1 | locus YDR150W, strain NUM1, stronger effect = lower value 0.988 | locus YEL061C, strain CIN8, stronger effect = lower value 0.988 | locus YGR078C, strain PAC10, stronger effect = lower value 1.02 | [2] 1.02 | locus YHR087W, strain rtc3, stronger effect = lower value 0.99 | locus YJR043C, strain POL32, stronger effect = lower value 1.04 | locus YJR075W, strain HOC1, stronger effect = lower value 1.01 | locus YLR039C, strain RIC1, stronger effect = lower value 1.07 | locus YLR058C, strain SHM2 (second series), stronger effect = lower value 0.996 | locus YLR085C, strain ARP6, stronger effect = lower value 0.991 | locus YLR262C, strain YPT6, stronger effect = lower value 1.07 | locus YML094W, strain GIM5, stronger effect = lower value 0.999 | locus YMR219W, strain ESC1, stronger effect = lower value 0.996 | locus YMR263W, strain SAP30, stronger effect = lower value 1 | locus YMR307W, strain GAS1, stronger effect = lower value 1.06 | locus YNL128W, strain TEP1, stronger effect = lower value 1 | locus YNL153C, strain GIM3, stronger effect = lower value 1.03 | locus YNL298W, strain CLA4 (second series), stronger effect = lower value 1.01 | locus YNL322C, strain KRE1, stronger effect = lower value 0.999 | locus YNR030W, strain Alg12, stronger effect = lower value 0.995 | locus YOL006C, strain TOP1, stronger effect = lower value 0.944 | locus YPL055C, strain LGE1, stronger effect = lower value 0.879 | locus YPL241C, strain CIN2, stronger effect = lower value 0.985 | locus YPR135W, strain CTF4, stronger effect = lower value 1.01

Cc1[nH]c(C)c(Cl)c(=O)c1Cl
inactive: locus YAL021C, strain ccr4, stronger effect = lower value 1.01 | locus YAL026C, strain drs2, stronger effect = lower value 1.01 | locus YAL030W, strain snc1, stronger effect = lower value 0.998 | locus YBL061C, strain skt5, stronger effect = lower value 1 | locus YBR009C, strain hhf1, stronger effect = lower value 1.03 | locus YBR023C, strain chs3, stronger effect = lower value 1 | locus YBR171W, strain sec66, stronger effect = lower value 1 | locus YBR231C, strain swc5, stronger effect = lower value 0.996 | locus YBR279W, strain paf1, stronger effect = lower value 0.999 | locus YCL011C, strain gbp2, stronger effect = lower value 1.01 | locus YCL016C, strain dcc1, stronger effect = lower value 0.997 | [1] 0.998 | locus YCL069W, strain vba3, stronger effect = lower value 0.997 | locus YCR088W, strain abp1, stronger effect = lower value 1 | locus YDL005C, strain med2, stronger effect = lower value 1.01 | locus YDL040C, strain nat1, stronger effect = lower value 1 | locus YDR001C, strain nth1, stronger effect = lower value 0.994 | locus YDR069C, strain doa4, stronger effect = lower value 1.02 | locus YDR137W, strain rgp1, stronger effect = lower value 1.01 | locus YDR159W, strain sac3, stronger effect = lower value 0.981 | locus YDR195W, strain ref2 0.962 | locus YDR297W, strain sur2, stronger effect = lower value 1.01 | locus YDR334W, strain swr1, stronger effect = lower value 1 | locus YDR335W, strain msn5, stronger effect = lower value 1 | locus YDR392W, strain spt3, stronger effect = lower value 1.03 | locus YEL003W, strain gim4, stronger effect = lower value 1.01 | locus YEL037C, strain rad23, stronger effect = lower value 0.999 | locus YEL061C, strain CIN8 (second series), stronger effect = lower value 1.01 | locus YER015W, strain faa2, stronger effect = lower value 0.999 | locus YER016W, strain bim1, stronger effect = lower value 0.995 | locus YER111C, strain swi4, stronger effect = lower value 0.999 | locus YER155C, strain BEM2 (second series), stronger effect = lower value 1.01 | locus YFR010W, strain ubp6, stronger effect = lower value 1.01 | locus YGL167C, strain pmr1, stronger effect = lower value 0.999 | locus YGL173C, strain kem1, stronger effect = lower value 1 | locus YGL227W, strain vid30, stronger effect = lower value 0.996 | locus YGL240W, strain doc1, stronger effect = lower value 0.998 | locus YGL253W, strain hxk2, stronger effect = lower value 1.01 | locus YHR013C, strain ard1, stronger effect = lower value 0.979 | locus YHR027C, strain rpn1, stronger effect = lower value 0.992 | [2] 1.04 | locus YHR079C, strain IRE1, stronger effect = lower value 1.03 | locus YHR142W, strain chs7, stronger effect = lower value 1.01 | locus YJL092W, strain hpr5, stronger effect = lower value 0.996 | locus YJL095W, strain BCK1 (second series), stronger effect = lower value 0.998 | locus YJL095W, strain BCK1, stronger effect = lower value 0.983 | locus YJL115W, strain asf1, stronger effect = lower value 1.01 | locus YJL129C, strain trk1, stronger effect = lower value 0.992 | locus YJL154C, strain vps35, stronger effect = lower value 0.999 | locus YJL164C, strain tpk1, stronger effect = lower value 1.01 | locus YJL166W, strain qcr8, stronger effect = lower value 1.01 | locus YJR066W, strain TOR1, stronger effect = lower value 0.986 | locus YKL160W, strain elf1, stronger effect = lower value 1 | locus YKR026C, strain gcn3, stronger effect = lower value 1 | locus YKR091W, strain srl3, stronger effect = lower value 1 | locus YLL001W, strain dnm1, stronger effect = lower value 1 | locus YLL026W, stronger effect = lower value 1 | locus YLL041C, strain sdh2, stronger effect = lower value 1 | locus YLR027C, strain aat2, stronger effect = lower value 1.01 | locus YLR113W, strain HOG1, stronger effect = lower value 0.98 | locus YLR221C, strain rsa3, stronger effect = lower value 0.997 | locus YLR258W, strain gsy2, stronger effect = lower value 0.995 | locus YLR262C, strain YPT6 (second series), stronger effect = lower value 1.03 | locus YLR320W, strain mms22, stronger effect = lower value 1 | locus YLR342W, strain FKS1, stronger effect = lower value 1 | locus YLR357W, strain rsc2, stronger effect = lower value 1 | locus YLR370C, strain arc18, stronger effect = lower value 0.998 | locus YLR384C, strain iki3, stronger effect = lower value 0.995 | locus YML120C, strain ndi1, stronger effect = lower value 1.01 | locus YMR058W, strain fet3, stronger effect = lower value 1.01 | locus YMR125W, strain sto1, stronger effect = lower value 0.994 | locus YMR129W, stronger effect = lower value 0.993 | locus YMR205C, strain PFK2, stronger effect = lower value 0.988 | locus YMR231W, strain pep5, stronger effect = lower value 0.991 | locus YNL071W, strain lat1, stronger effect = lower value 1 | locus YNL183C, strain NPR1, stronger effect = lower value 0.972 | locus YNL209W, strain ssb2, stronger effect = lower value 1.01 | locus YNL248C, strain rpa49, stronger effect = lower value 1.01 | locus YNL322C, strain KRE1 (second series), stronger effect = lower value 0.999 | locus YNR049C, strain mso1, stronger effect = lower value 1 | locus YOR001W, strain rrp6, stronger effect = lower value 1.01 | locus YOR070C, strain gyp1, stronger effect = lower value 1.01 | locus YOR080W, strain dia2, stronger effect = lower value 0.991 | locus YOR083W, strain WHI5, stronger effect = lower value 1.01 | locus YOR106W, strain vam3, stronger effect = lower value 1.02 | locus YOR231W, strain MKK1, stronger effect = lower value 0.999 | locus YOR265W, strain rbl2, stronger effect = lower value 1.01 | locus YOR270C, strain vph1, stronger effect = lower value 1 | locus YOR290C, strain snf2, stronger effect = lower value 0.999 | locus YPL051W, strain arl3, stronger effect = lower value 1.01 | locus YPL078C, strain atp4, stronger effect = lower value 1 | locus YPL106C, strain sse1, stronger effect = lower value 1 | locus YPL240C, strain hsp82, stronger effect = lower value 0.991 | locus YPL256C, strain CLN2, stronger effect = lower value 1.02

From PubChem BioAssay AID1159580 (chemical genetic matrix, 2015)
